Here are results for nine molecules from PubChem BioAssay (EPA / NIEHS).

What is called AC50 is the concentration at which the activity in the assay is half-maximal.

Records with an inconclusive call do not appear. Activity calls are given as the source filed them. The calls were made as follows, unless noted: active = hit-call score of the fitted dose curve at least 0.9, where 1 is the maximum; inactive = score below 0.9.

The nature of test [1]: ATG_NFI_CIS: Attagene CIS-FACTORIAL HepG2 Assay for human Nuclear Factor I (NFI) (AID 2282989). The following applies: HepG2 cis-regulatory reporter, NFI response element transcription; actives raise or lower the signal. Summed up:
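Read-out: reporter mRNA via RT-PCR plus capillary electrophoresis with fluorescence detection. Transiently transfected HepG2 (endogenous TF activity on cis promoters), 24 h compound exposure; gain or loss of signal fitted against DMSO.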

Test [2] addresses Myc proto-oncogene protein (Homo sapiens) (UniProt P01106). Nature of the test: ATG_Myc_CIS: Attagene CIS-FACTORIAL HepG2 Assay for human Myelocytomatosis (Myc) Proto-Oncogene Transcription Factor (AID 2282990). Particulars: HepG2, Attagene cis-reporter transcription factor activity; actives raise or lower the signal. Summed up:
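After 24 h chemical treatment of HepG2 cells carrying multiplexed cis-regulated reporter constructs, reporter transcripts quantified by RT-PCR and capillary electrophoresis of fluorescent fragments. Gain or loss fitted against DMSO baseline.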

Test [3] can be described thus: ATG_Oct_MLP_CIS: Attagene CIS-FACTORIAL HepG2 Assay for human Octamer-Binding Transcription Factor (Oct) (AID 2282993). Particulars: HepG2 Attagene cis-factorial Oct reporter, mRNA; actives raise or lower the signal. In a few lines: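 Read-out: reporter mRNA via RT-PCR plus capillary electrophoresis of 6-FAM-labelled fragments. Transiently transfected HepG2, 24 h exposure, endogenous TF activity on cis elements. Gain or loss of signal fitted relative to DMSO.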

The target of test [4] is human Peroxisome Proliferator-activated Receptor alpha (PPARa), PPARA (gene 5465) (UniProt Q07869). Nature of the test: ATG_PPARa_TRANS: Attagene TRANS-FACTORIAL HepG2 Assay for human Peroxisome Proliferator-activated Receptor alpha (PPARa) (AID 2283001; active = hit-call score of the fitted dose curve at least 0.9, where 1 is the maximum). In a few lines: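 Read-out is fluorescence of reporter cDNA fragments resolved by capillary electrophoresis after RT-PCR. Human HepG2 liver cells carried transfected PPARa-Gal4 chimera and GAL4-UAS reporter units, treated 24 h; activity scored as increase over DMSO.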
human Peroxisome Proliferator-activated Receptor alpha (PPARa), PPARA (gene 5465), sequence (Q07869 whole entry, looked up, the tested form may be a part): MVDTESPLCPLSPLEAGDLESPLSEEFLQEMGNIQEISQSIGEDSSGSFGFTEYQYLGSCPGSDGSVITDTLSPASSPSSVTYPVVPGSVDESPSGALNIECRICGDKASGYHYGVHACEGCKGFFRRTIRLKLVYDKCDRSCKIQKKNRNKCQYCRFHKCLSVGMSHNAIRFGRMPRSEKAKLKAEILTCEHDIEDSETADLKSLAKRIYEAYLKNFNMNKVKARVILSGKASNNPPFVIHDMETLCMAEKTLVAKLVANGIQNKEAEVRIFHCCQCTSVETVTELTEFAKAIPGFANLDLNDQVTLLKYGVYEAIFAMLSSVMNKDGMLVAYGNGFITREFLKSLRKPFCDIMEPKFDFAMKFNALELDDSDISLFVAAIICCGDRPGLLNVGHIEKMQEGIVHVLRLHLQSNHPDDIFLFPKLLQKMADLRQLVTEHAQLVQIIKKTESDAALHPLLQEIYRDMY

Test [5] deals with Retinoic acid receptor alpha (Homo sapiens) (UniProt P10276). In words: ATG_RARa_TRANS: Attagene TRANS-FACTORIAL HepG2 Assay for human Retinoic Acid Receptor alpha (RARa) (AID 2283005; active = hit-call score of the fitted dose curve at least 0.9, where 1 is the maximum). Summed up: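 Reporter transcripts, measured by RT-PCR with fluorescent labeling and capillary electrophoresis after 24 h dosing, reflect activity of an exogenous human RARa–GAL4 fusion in transiently transfected HepG2. Fitted for increase relative to DMSO.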
Retinoic acid receptor alpha (Homo sapiens), sequence (P10276 whole entry, looked up, the tested form may be a part): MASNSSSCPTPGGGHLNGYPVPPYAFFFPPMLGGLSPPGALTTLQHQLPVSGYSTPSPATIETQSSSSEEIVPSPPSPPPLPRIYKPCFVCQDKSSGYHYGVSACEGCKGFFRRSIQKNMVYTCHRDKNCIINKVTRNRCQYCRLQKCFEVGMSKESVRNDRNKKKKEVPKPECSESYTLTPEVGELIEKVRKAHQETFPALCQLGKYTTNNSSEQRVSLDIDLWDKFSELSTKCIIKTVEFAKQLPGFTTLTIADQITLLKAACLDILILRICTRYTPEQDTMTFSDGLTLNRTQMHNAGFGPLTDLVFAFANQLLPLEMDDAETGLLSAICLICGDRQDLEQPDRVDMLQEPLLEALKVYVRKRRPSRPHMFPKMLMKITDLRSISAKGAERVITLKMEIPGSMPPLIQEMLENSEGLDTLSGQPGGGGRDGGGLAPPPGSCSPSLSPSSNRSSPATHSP

For test [6], the target named is Nuclear receptor subfamily 1 group I member 2 (Homo sapiens) (UniProt O75469). Nature of the test: ATG_PXR_TRANS: Attagene TRANS-FACTORIAL HepG2 Assay for human Pregnane X Receptor (PXR) (AID 2283008; active = hit-call score of the fitted dose curve at least 0.9, where 1 is the maximum). In a few lines: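 Read-out is fluorescence of labelled reporter cDNA fragments separated by capillary electrophoresis after RT-PCR and HpaI digestion. Source: HepG2 cells carrying PXR-GAL4/UAS reporter constructs, treated 24 h; activity fitted upward relative to DMSO.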
Nuclear receptor subfamily 1 group I member 2 (Homo sapiens), sequence (O75469 whole entry, looked up, the tested form may be a part): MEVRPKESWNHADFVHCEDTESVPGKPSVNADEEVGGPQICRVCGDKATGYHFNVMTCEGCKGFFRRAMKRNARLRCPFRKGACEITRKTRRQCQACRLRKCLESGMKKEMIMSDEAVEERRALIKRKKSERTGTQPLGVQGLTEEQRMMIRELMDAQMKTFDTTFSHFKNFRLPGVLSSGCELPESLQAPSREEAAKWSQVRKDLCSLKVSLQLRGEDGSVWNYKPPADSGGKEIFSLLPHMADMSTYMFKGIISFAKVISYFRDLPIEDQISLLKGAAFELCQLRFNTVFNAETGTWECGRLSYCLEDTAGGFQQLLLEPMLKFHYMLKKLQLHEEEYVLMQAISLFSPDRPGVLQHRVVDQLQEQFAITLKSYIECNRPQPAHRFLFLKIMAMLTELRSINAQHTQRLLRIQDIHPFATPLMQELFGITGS

The target of test [7] is human Retinoic Acid Receptor gamma (RARg), RARG (gene 5916) (UniProt P13631). Nature of the test: ATG_RARg_TRANS: Attagene TRANS-FACTORIAL HepG2 Assay for human Retinoic Acid Receptor gamma (RARg) (AID 2283009; active = hit-call score of the fitted dose curve at least 0.9, where 1 is the maximum). In a few lines: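 HepG2 transiently transfected with GAL4-UAS reporter units and chimeric NR-Gal4 constructs; 24 h compound exposure. Reporter mRNA quantified by RT-PCR, FAM labeling, HpaI digestion and capillary electrophoresis; gain-of-signal versus DMSO.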
human Retinoic Acid Receptor gamma (RARg), RARG (gene 5916), sequence (P13631 whole entry, looked up, the tested form may be a part): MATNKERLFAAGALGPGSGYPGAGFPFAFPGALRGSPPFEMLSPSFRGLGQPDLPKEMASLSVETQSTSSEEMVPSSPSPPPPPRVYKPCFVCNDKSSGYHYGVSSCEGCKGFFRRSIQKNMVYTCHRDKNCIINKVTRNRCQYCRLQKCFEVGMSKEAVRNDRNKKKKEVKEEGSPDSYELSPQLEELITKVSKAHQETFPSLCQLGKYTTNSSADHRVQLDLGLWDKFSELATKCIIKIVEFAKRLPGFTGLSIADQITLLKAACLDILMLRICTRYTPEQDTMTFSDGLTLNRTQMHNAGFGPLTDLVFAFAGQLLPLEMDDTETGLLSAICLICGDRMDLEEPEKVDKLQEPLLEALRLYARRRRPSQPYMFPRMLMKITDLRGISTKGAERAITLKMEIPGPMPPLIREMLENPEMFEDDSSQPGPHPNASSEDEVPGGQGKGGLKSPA

The target in test [8] is human RAR-related Orphan Receptor beta (RORb), RORB (gene 6096) (UniProt Q92753). In words: ATG_RORb_TRANS: Attagene TRANS-FACTORIAL HepG2 Assay for human RAR-related Orphan Receptor beta (RORb) (AID 2283010; active = hit-call score of the fitted dose curve at least 0.9, where 1 is the maximum). Summed up:
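HepG2 cells transiently transfected with GAL4-UAS reporter units expressing chimeric NR-Gal4 protein; reporter mRNA measured 24 h after dosing by RT-PCR, 6-FAM labelling and capillary electrophoresis. Gain-of-signal fitted relative to DMSO baseline.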

The nature of test [9]: ATG_NRF2_ARE_CIS: Attagene CIS-FACTORIAL HepG2 Assay for human Nuclear Factor Erythroid 2 Related Factor 2 (NFR2) response to Antioxidant Response Elements (ARE) (AID 2282992).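 As to AC50: reporter mRNA level measured by RT-PCR and capillary electrophoresis fluorescence.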 The following applies: HepG2 Attagene ARE/NRF2 reporter, transcription factor activity; actives raise or lower the signal. Summed up:
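Transient MRTU transfection of HepG2; 24 h compound exposure; TriZol RNA, RT with oligo(dT), PCR, 6-FAM primer extension, HpaI cut, CE. Bidirectional fit vs DMSO.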

Test [10] concerns the target human Peroxisome Proliferator-activated Receptor delta (PPARd), PPARD (gene 5467) (UniProt Q03181). In words: ATG_PPARd_TRANS: Attagene TRANS-FACTORIAL HepG2 Assay for human Peroxisome Proliferator-activated Receptor delta (PPARd) (AID 2283002; active = hit-call score of the fitted dose curve at least 0.9, where 1 is the maximum). Summed up:
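Read-out is induced reporter mRNA, quantified by RT-PCR with fluorescent labelling and capillary electrophoresis after 24 h dosing. Cells are HepG2 transiently carrying multiple GAL4-UAS reporter units driven by exogenous NR-GAL4 chimeras; DMSO serves as baseline.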

The target of test [11] is Peroxisome proliferator-activated receptor gamma (Homo sapiens) (UniProt P37231). Nature of the test: ATG_PPARg_TRANS: Attagene TRANS-FACTORIAL HepG2 Assay for human Peroxisome Proliferator-activated Receptor-gamma (PPARg) (AID 2283007; active = hit-call score of the fitted dose curve at least 0.9, where 1 is the maximum). Summed up:
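Chimeric NR-Gal4 transactivation is measured in transiently transfected HepG2 cells by reporter mRNA induction at 24 h. Detection uses RT-PCR with fluorescent labelling and capillary electrophoresis; DMSO defines baseline.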

For test [12], the target named is Cellular tumor antigen p53 (Homo sapiens) (UniProt P04637). In words: ATG_p53_CIS: Attagene CIS-FACTORIAL HepG2 Assay for human p53 Transcription Factor (AID 2282994). Particulars: HepG2 p53 cis-element reporter, Attagene mRNA; actives raise or lower the signal. Summed up:
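HepG2, transient MRTU transfection (cis promoter elements, endogenous TFs); 24 h dosing; RNA isolation, RT-PCR, 6-FAM primer extension, HpaI digest, CE fluorescence; bidirectional fit vs DMSO.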

Test [13] in a line: BSK_3C_TissueFactor: BioMAP Diversity Plus: 3C Assay for Tissue Factor Biomarker Activity (AID 2282997). The following applies: BioMAP 3C HUVEC, tissue factor biomarker readout; actives raise or lower the signal. In a few lines: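 ELISA read-out of Tissue Factor levels on human umbilical vein endothelium collected 24 h after chemical dosing. Gain or loss of signal was fitted relative to DMSO.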

Test [14] in a line: BSK_3C_uPAR: BioMAP Diversity Plus: 3C Assay for Urokinase-type plasminogen activator receptor (uPAR) Biomarker Activity (AID 2282998). Particulars: BioMAP 3C HUVEC, uPAR biomarker ELISA; actives raise or lower the signal. Summed up: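 HUVEC primary cells; 24 h post-dose; uPAR by ELISA; gain or loss of signal fitted bidirectionally vs DMSO baseline.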
In general terms: ELISA stands for enzyme-linked immunosorbent assay.

Test [15] can be described thus: BSK_3C_VCAM1: BioMAP Diversity Plus: 3C Assay for Vascular cell adhesion molecule 1 (VCAM1) Biomarker Activity (AID 2282999). The following applies: BioMAP 3C HUVEC, VCAM1 ELISA, cytokine-stimulated; actives raise or lower the signal. In a few lines: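 Endothelial cells from human umbilical vein are treated with test chemical. At 24 h, VCAM-1 is measured by ELISA, and responses in either direction are fitted relative to DMSO.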

Test [16] is described as follows: BSK_4H_Eotaxin3: BioMAP Diversity Plus: 4H Assay for Eotaxin 3 Biomarker Activity (AID 2283000).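 Also: CCL26 protein level quantified by ELISA in parallel with SRB cytotoxicity check.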 The following applies: primary human endothelial cells (HUVEC); actives raise or lower the signal. Summed up: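 Chemicals were added to human umbilical vein endothelium cultures, and Eotaxin-3 was quantified by ELISA at 24 h. Values were derived by bidirectional fitting with DMSO serving as negative control and activity baseline.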

Read-out in test [17]: Intercellular Adhesion Molecule 1 (ICAM1), ICAM1 (gene 3383)
In words: BSK_3C_ICAM1: BioMAP Diversity Plus: 3C Assay for Intercellular Adhesion Molecule 1 (ICAM1) Biomarker Activity (AID 2283003). Particulars: primary human endothelial cells (HUVEC); actives raise or lower the signal. Summed up: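 HUVEC primary cells stimulated under 3C conditions; ICAM1 measured by ELISA 24 h after compound dosing. Curves fitted bidirectionally against the DMSO baseline. Overt cytotoxicity checked by SRB staining of parallel cultures.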

Test [18] has as its target human RAR-related Orphan Receptor gamma (RORg), RORC (gene 6097) (UniProt P51449). In words: ATG_RORg_TRANS: Attagene TRANS-FACTORIAL HepG2 Assay for human RAR-related Orphan Receptor gamma (RORg) (AID 2283011; active = hit-call score of the fitted dose curve at least 0.9, where 1 is the maximum). In a few lines:
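First, HepG2 liver cells were transfected with GAL4-UAS-driven reporter constructs and the RORg-Gal4 fusion. Next, they were treated with chemical for 24 h. Finally, reporter mRNA was quantified by RT-PCR and capillary electrophoresis, with upward activity fitted against DMSO.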

Myc proto-oncogene protein (Homo sapiens), sequence (P01106 whole entry, looked up, the tested form may be a part): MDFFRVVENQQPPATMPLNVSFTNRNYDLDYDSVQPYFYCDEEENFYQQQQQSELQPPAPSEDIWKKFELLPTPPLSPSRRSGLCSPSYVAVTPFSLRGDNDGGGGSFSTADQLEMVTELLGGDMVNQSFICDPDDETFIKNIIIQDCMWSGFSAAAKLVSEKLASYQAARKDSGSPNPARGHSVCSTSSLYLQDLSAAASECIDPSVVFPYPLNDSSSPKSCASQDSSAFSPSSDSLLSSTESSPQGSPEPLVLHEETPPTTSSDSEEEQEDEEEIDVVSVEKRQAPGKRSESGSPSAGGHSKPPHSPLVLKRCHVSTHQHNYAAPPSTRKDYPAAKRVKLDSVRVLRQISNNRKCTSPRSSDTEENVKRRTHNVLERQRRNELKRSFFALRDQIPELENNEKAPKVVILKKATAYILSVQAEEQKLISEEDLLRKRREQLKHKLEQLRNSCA
Peroxisome proliferator-activated receptor gamma (Homo sapiens), sequence (P37231 whole entry, looked up, the tested form may be a part): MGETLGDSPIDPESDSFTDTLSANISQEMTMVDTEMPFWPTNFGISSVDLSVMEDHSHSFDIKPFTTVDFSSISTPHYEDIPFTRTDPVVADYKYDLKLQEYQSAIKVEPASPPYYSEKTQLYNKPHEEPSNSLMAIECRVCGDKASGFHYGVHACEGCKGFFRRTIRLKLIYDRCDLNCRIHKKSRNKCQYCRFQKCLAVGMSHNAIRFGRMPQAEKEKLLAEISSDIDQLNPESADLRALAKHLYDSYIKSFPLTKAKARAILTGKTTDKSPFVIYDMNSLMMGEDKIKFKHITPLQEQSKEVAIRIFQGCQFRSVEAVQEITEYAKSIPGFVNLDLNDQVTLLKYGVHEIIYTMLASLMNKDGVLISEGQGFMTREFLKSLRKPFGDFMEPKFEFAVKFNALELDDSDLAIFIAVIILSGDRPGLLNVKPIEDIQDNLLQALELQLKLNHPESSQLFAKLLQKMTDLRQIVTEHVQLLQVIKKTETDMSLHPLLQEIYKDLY
Cellular tumor antigen p53 (Homo sapiens), sequence (P04637 whole entry, looked up): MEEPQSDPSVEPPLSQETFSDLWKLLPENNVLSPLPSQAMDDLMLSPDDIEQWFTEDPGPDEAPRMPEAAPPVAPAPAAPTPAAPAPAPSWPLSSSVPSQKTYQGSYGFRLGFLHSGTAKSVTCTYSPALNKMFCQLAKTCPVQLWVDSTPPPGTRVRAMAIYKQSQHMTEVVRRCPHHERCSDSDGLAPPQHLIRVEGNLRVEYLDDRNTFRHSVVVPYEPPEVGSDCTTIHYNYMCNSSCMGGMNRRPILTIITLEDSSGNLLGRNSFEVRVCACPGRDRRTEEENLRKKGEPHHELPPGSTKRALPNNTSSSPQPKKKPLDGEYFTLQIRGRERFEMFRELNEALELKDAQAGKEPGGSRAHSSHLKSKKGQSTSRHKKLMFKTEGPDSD
human RAR-related Orphan Receptor beta (RORb), RORB (gene 6096), sequence (Q92753 whole entry, looked up, the tested form may be a part): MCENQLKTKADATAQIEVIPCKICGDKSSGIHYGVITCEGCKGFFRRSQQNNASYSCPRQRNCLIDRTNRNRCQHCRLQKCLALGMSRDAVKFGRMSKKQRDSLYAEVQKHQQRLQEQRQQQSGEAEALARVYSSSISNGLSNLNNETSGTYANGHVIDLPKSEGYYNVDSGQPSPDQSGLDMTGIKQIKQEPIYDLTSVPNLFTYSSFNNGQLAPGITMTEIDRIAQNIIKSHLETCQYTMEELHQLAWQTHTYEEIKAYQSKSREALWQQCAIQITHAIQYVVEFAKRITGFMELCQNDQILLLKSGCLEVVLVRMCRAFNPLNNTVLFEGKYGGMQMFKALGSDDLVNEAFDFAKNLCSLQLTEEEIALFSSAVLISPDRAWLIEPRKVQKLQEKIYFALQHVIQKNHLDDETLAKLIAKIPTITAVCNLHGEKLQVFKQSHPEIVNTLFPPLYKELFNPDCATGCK
human Peroxisome Proliferator-activated Receptor delta (PPARd), PPARD (gene 5467), sequence (Q03181 whole entry, looked up, the tested form may be a part): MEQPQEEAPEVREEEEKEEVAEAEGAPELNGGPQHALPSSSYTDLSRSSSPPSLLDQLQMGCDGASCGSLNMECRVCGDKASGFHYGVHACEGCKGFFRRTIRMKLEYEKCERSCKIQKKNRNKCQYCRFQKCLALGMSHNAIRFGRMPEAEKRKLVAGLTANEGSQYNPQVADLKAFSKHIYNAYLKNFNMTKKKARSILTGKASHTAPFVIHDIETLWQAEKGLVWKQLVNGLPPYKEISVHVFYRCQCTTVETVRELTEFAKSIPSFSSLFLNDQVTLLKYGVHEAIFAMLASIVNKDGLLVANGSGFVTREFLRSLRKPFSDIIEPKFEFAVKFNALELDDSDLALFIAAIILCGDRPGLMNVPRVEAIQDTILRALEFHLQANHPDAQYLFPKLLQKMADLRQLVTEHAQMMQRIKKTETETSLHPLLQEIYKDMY
human RAR-related Orphan Receptor gamma (RORg), RORC (gene 6097), sequence (P51449 whole entry, looked up, the tested form may be a part): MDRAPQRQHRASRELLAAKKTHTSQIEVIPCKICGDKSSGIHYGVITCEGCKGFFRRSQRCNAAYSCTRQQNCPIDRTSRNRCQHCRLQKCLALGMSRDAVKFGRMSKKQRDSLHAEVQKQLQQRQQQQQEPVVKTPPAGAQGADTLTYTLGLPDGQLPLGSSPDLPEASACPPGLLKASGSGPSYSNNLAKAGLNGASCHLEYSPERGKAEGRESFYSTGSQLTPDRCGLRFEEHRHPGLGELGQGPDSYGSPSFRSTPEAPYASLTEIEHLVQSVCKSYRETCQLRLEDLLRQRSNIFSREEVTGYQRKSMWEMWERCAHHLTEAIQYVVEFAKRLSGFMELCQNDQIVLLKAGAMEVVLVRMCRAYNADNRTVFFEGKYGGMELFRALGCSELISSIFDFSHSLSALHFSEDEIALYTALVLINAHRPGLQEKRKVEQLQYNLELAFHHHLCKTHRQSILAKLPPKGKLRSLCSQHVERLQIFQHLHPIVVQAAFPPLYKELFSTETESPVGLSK

Take `CCCC[n+]1ccccc1`: the molecule was called inactive in test [1], in test [2], in test [3], in test [4], in test [5] and in [6]. Further, the result in test [7] and in [8] was inactive.

On to `CCCCCCCCCCC(CO)CCCCCCCC` (stereo unspecified), for which the molecule was called inactive in [1], in test [2], in test [9], in test [3], in test [4] and in test [10]. Besides, the outcome in [11], in [6] and in test [8] was inactive.

With `O=C[C@@H](O)[C@H](O)[C@H](O)CO`, the call in test [1], in test [2], in test [9], in test [12], in test [4] and in test [10] was inactive. For the same molecule, the molecule was called inactive in [11], in test [7] and in test [8].

Consider `O=[N+]([O-])c1cc(C(F)(F)F)ccc1Cl`, for which the molecule was classed as inactive in test [1], in [2], in [12], in [13], in test [14] and in [15]. The outcome in [16], in test [17], in test [11] and in test [6] was inactive. Also, in [9], the AC50 was 50.9 µM (active).

For the molecule `CCCCCC(=O)OCCc1ccccc1`, the result in test [1], in test [2], in test [3], in [12], in test [4] and in test [11] was inactive. In addition, the molecule was classed as inactive in [18].

On to `CC(=O)[O][Al][O]C(C)=O`, for which the molecule was classed as inactive in test [1], in test [2], in test [9] and in [8].

For the molecule `Cc1cc(C2(c3cc(C)c(O)cc3C)OS(=O)(=O)c3ccccc32)c(C)cc1O`, the call in test [1], in [2], in test [3], in [12], in [14] and in test [15] was inactive. In addition, the outcome in [16], in [17] and in [11] was inactive.

With `NCCOCCO`, the outcome in test [1], in test [2], in test [3], in [12], in test [6] and in test [8] was inactive. In addition, the outcome in [18] was inactive.

As for `CCCCO`, the outcome in [1], in [2], in test [9], in [3], in test [4] and in [6] was inactive. In addition, the call in test [8] was inactive.
